Experimental findings from PubChem BioAssay (Tox21) are described below.

Assay [1] is described as follows: qHTS assay to identify small molecule antagonists of the glucocorticoid receptor (GR) signaling pathway - cell viability counter screen (AID 720693; also: nearly all actives have a fitted effect of over 55% in size; also: potency is read from the fitted curve at half-maximal effect). (In qHTS, concentration-response curves come from the screen itself.)
Assay [2] in a line: qHTS assay for identifying genotoxic compounds that show differential cytotoxicity against isogenic chicken DT40 cell lines with known DNA damage response pathways - wild type cell line (AID 743012). Also: nearly all actives have a fitted effect of over 60% in size. Also: potency is read from the fitted curve at half-maximal effect. Summed up:
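Cytotoxicity in repair-proficient parental chicken DT40 cells serves as the comparator for Rad54/Ku70- and Rev3-deficient lines. Cells were exposed to compounds for 40 h at 37 C/5% CO2, and ATP-based luminescence (CellTiter-Glo) measured viability.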

A short description of assay [3]: qHTS assay for identifying genotoxic compounds that show differential cytotoxicity against isogenic chicken DT40 cell lines with known DNA damage response pathways - Rev3 mutant cell line (AID 743014). Also: nearly all actives have a fitted effect of over 55% in size. Also: potency is read from the fitted curve at half-maximal effect.
Assay [4] in a line: qHTS assay to identify small molecule antagonists of the androgen receptor (AR) signaling pathway - cell viability counter screen (AID 743033; also: nearly all actives have a fitted effect of over 45% in size).
Assay [5] in a line: qHTS assay to identify small molecule antagonists of the androgen receptor (AR) signaling pathway using the MDA cell line - cell viability counter screen (AID 743041; also: nearly all actives have a fitted effect of over 45% in size). Summed up:
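Viability read by CellTiter-Fluor fluorescence in the same wells as the antagonist screen, added after 15.5 h of a 16 h, 37C exposure. Human breast carcinoma MDA-kb2 AR-luc cells, compounds co-dosed with agonist R1881.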

Assay [6] in a line: qHTS assay to identify small molecule antagonists of the thyroid receptor (TR) signaling pathway - cell viability counter screen (AID 743064). Also: nearly all actives have a fitted effect of over 50% in size. Also: potency is read from the fitted curve at half-maximal effect. The procedure, abridged:
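Viability of T3-stimulated (1 nM final) GH3.TRE-Luc cells is measured by CellTiter-Fluor fluorescence after 23.5 h compound exposure at 37 °C plus 30 min reagent incubation.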

The nature of assay [7]: qHTS assay to identify small molecule antagonists of the thyroid receptor (TR) signaling pathway (AID 743065). Also: nearly all actives have a fitted effect of over 55% in size. Also: potency is read from the fitted curve at half-maximal effect. The procedure, abridged:
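Antagonism measured as loss of luciferase signal in GH3 cells stably carrying a TRE-luciferase reporter, co-treated with compound and T3 (1 nM final) for 23.5 h at 37 C. Viability was read in the same well by CellTiter-Fluor.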

Assay [8] deals with thyroid hormone receptor (rat, GH3 cells). Description: qHTS assay to identify small molecule agonists of the thyroid receptor (TR) signaling pathway (AID 743066; calls by dose curve).
For assay [9], the target named is Estrogen receptor (Homo sapiens) (UniProt P03372). Description: qHTS assay to identify small molecule antagonists of the estrogen receptor alpha (ER-alpha) signaling pathway (AID 743069; active = well fitted curve in the direction sought with a large enough effect in the signal ratio in the repeat runs, not every such curve was filed as active; inconclusive = weak or mixed curves, or effect the other way; inactive = no such curve, though single readings can be large or run the other way; the % refers to the signal ratio; also: potency is read from the fitted curve at half-maximal effect). Summed up: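 Antagonist mode: compounds in DMSO were co-added with 17beta-estradiol to ER-alpha-bla HEK293 cells (2% charcoal-stripped serum) and left 18 h at 37C. Reporter inhibition was measured as FRET fluorescence after 2 h LiveBLAzer substrate at room temperature.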

A short description of assay [10]: qHTS assay to identify small molecule antagonists of the estrogen receptor alpha (ER-alpha) signaling pathway - cell viability counter screen (AID 743074; calls by dose curve;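 also: HEK293 cells carrying ER-alpha-UAS-bla reporter stimulated with 17beta-estradiol; nearly all actives have a fitted effect of over 45% in size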).
In assay [11] the target is Estrogen receptor (Homo sapiens) (UniProt P03372). Briefly: qHTS assay to identify small molecule agonists of the estrogen receptor alpha (ER-alpha) signaling pathway (AID 743075; calls by dose curve;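 also: HEK293 GripTite cells with ER-alpha and UAS-driven beta-lactamase reporter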; also: potency is read from the fitted curve at half-maximal effect).
Assay [12] has the same target. Briefly: qHTS assay to identify small molecule agonists of the estrogen receptor alpha (ER-alpha) signaling pathway using the BG1 cell line (AID 743079). Also: nearly all actives have a fitted effect of over 20% in size. Also: potency is read from the fitted curve at half-maximal effect.
The nature of assay [13]: qHTS assay to identify small molecule antagonists of the estrogen receptor alpha (ER-alpha) signaling pathway using the BG1 cell line (AID 743080; calls by dose curve;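 also: BG1 cells stimulated with 17beta-estradiol alongside compound; series mostly up to about 70 µM; nearly all actives have a fitted effect of over 25% in size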). The procedure, abridged:
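Quantitative HTS on the Tox21 10K library: BG1 cells with endogenous ER-alpha and ERE-luciferase reporter, 17beta-estradiol stimulation, 21.5 h compound exposure, luminescence endpoint with parallel fluorescence cytotoxicity counter-read.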

Assay [14] is described as follows: qHTS assay to identify small molecule antagonists of the estrogen receptor alpha (ER-alpha) signaling pathway using the BG1 cell line - cell viability counter screen (AID 743081).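 Also: compound given together with 17beta-estradiol as the ER stimulus; nearly all actives have a fitted effect of over 45% in size.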 Also: potency is read from the fitted curve at half-maximal effect.
A further assay has as its target Aromatase (Homo sapiens) (UniProt P11511). Description: qHTS assay to identify aromatase inhibitors (AID 743083). Also: nearly all actives have a fitted effect of over 55% in size. Also: potency is read from the fitted curve at half-maximal effect.
Assay [15] has as its target Androgen receptor (Homo sapiens) (UniProt P10275). Briefly: qHTS assay to identify small molecule antagonists of the androgen receptor (AR) signaling pathway (AID 743035; active = well fitted inhibition curve with a large enough effect in the signal ratio in the repeat runs, not every such curve was filed as active; inconclusive = weak or mixed curves, or effect the other way; inactive = no such curve, though single readings can be large or run the other way; the % refers to the signal ratio). Summed up:
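Steps: seed AR-UAS-bla GripTite HEK293 cells, incubate 4 h at 37C; pin in test compound, then add agonist R1881; incubate 16 h at 37C; add LiveBLAzer B/G FRET substrate, 2 h at room temperature; read fluorescence.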

Assay [16] has the same target. Briefly: qHTS assay to identify small molecule agonists of the androgen receptor (AR) signaling pathway (AID 743036; active = well fitted activation curve with a large enough effect in the signal ratio in the repeat runs, with a control signal flat, not every such curve was filed as active; inconclusive = weak or mixed curves, or effect the other way; inactive = no such curve, though single readings can be large or run the other way; the % refers to the signal ratio). Summed up:
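Screening used 2,000 AR-bla HEK293 cells per well, treated 16 h at 37C with test compounds in DMSO alongside positive and DMSO-only controls; beta-lactamase activity was then read by LiveBLAzer B/G FRET fluorescence after 2 h at room temperature.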

The target is the same in assay [17]. Description: qHTS assay to identify small molecule agonists of the androgen receptor (AR) signaling pathway using the MDA cell line (AID 743040; also: nearly all actives have a fitted effect of over 20% in size). The procedure, abridged: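 Luciferase agonist assay: 16 h compound exposure at 37C without CO2 in MDA-kb2 AR-luc cells, whose MMTV promoter responds to both AR and GR. Luminescence measured after 30 min room-temperature incubation with ONE-Glo.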

For assay [18] the target is unchanged. Briefly: qHTS assay to identify small molecule antagonists of the androgen receptor (AR) signaling pathway using the MDA cell line (AID 743042; also: nearly all actives have a fitted effect of over 55% in size). Summed up:
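Antagonist mode: compounds plus R1881 agonist added to MDA-kb2 AR-luc cells, incubated 16 h at 37C. Luciferase reporter luminescence quantified, with multiplexed CellTiter-Fluor readout for cell viability.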

Assay [19] in a line: qHTS assay for identifying genotoxic compounds that show differential cytotoxicity against isogenic chicken DT40 cell lines with known DNA damage response pathways - Rad54/Ku70 mutant cell line (AID 743015). Also: potency is read from the fitted curve at half-maximal effect; nearly all actives have a fitted effect of over 60% in size.

Several values for one entry are separate records, joined by “and”; a condition that tells them apart may be missing. Equal entries are not always repeated. Values without a mark were called inactive. Activity calls are given as the source filed them. Unless noted, calls follow the shape of the dose curve; as a rule, active = well fitted curve in the direction sought with a large enough effect in the repeat runs; inconclusive = weak or mixed curves; inactive = no such curve, though single readings can be large; an effect the other way counts as inactive or inconclusive.

Chain of Estrogen receptor (Homo sapiens) (P03372 whole entry, looked up): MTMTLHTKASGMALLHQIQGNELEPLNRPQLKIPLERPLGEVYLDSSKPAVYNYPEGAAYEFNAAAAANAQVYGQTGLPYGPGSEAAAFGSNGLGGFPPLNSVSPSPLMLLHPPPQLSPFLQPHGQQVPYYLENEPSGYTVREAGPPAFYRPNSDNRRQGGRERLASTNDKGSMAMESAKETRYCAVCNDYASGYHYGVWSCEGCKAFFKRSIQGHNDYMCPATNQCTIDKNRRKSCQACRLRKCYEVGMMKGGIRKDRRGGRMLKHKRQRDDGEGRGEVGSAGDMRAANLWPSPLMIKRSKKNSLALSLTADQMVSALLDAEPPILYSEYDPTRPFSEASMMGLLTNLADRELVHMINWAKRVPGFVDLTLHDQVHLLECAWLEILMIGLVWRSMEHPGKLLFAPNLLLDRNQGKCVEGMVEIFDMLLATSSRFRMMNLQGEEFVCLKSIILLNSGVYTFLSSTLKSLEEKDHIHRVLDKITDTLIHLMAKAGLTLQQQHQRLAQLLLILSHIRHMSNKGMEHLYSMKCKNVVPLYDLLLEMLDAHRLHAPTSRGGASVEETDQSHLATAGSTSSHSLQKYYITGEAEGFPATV
Chain of Aromatase (Homo sapiens) (P11511 whole entry, looked up): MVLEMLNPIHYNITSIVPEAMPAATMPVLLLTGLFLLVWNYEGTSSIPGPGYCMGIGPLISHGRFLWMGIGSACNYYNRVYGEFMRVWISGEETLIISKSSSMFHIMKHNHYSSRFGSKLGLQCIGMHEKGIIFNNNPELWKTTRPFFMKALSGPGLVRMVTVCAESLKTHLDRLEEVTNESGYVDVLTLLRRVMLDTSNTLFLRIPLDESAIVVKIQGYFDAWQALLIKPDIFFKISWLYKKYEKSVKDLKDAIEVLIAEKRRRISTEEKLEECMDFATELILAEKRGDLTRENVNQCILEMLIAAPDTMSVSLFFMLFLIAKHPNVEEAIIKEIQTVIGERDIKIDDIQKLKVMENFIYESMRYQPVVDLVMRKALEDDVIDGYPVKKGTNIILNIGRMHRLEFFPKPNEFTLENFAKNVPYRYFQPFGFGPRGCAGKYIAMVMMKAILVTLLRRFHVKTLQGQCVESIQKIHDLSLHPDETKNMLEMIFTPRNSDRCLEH
Chain of Androgen receptor (Homo sapiens) (P10275 whole entry, looked up): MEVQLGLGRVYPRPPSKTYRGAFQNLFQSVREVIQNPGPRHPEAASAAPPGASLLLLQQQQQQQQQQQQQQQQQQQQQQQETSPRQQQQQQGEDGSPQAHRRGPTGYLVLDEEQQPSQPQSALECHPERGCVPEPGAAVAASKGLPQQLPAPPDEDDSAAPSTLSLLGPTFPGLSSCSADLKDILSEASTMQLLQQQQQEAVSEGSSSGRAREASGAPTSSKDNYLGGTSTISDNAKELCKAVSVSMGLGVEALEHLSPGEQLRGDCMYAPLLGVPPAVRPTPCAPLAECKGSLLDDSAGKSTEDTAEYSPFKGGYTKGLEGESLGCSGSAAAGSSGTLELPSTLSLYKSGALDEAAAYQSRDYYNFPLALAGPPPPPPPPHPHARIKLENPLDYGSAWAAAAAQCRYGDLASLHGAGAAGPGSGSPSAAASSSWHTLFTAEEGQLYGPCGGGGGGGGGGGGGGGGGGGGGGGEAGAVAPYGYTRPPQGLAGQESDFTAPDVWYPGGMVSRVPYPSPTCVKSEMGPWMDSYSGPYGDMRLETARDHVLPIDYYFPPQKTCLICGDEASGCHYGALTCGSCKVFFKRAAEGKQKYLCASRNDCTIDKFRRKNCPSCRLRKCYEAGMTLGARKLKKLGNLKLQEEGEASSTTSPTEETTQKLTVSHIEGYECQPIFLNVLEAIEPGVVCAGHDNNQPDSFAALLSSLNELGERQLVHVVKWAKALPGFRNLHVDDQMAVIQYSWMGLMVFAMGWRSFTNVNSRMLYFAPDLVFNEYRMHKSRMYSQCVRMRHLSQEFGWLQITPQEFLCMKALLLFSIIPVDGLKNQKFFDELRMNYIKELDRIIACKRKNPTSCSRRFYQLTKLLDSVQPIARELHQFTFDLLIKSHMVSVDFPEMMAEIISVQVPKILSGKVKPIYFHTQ

For `CN(C)CCN(Cc1ccccc1)c1ccccn1`, the Potency result in assay [1], in [2], in assay [3], in assay [4], in assay [5] and in assay [6] was “inactive” in each case. Further, the Potency result in assay [7], in [8], in assay [9], in [10], in assay [11] and in assay [12] was “inactive” in each case. For the same compound, the Potency entry (in assay [13]; in assay [14]; with Aromatase (Homo sapiens)) was “inactive” throughout.
Turning to `C=C1[C@H]2CC[C@@H]3[C@H]2C(C)(C)CCC[C@]13C`, the Potency entry in assay [1], in assay [2], in assay [3], in assay [4], in assay [5] and in assay [6] was “inactive” each time. The Potency entry in assay [7], in [8], in assay [9], in [10], in [11] and in assay [12] was “inactive” throughout. Moreover, the Potency result (in [13]; in assay [14]; in the assay with Aromatase (Homo sapiens)) was “inactive” throughout.
With `CCN(CC)CCNc1ccc(CNC=O)c2sc3ccc(OC)cc3c(=O)c12`, the Potency in [1] was 38.9 µM (active); in [2] it was 8.63 µM (active); in assay [3] it was 9.69 µM (active); in assay [6], 8.63 µM (active); in assay [7] it was 24.3 µM (active); in assay [11] it was 4.36 µM [inconclusive] (active). In addition, the Potency is 2.73 µM (active) in assay [12], 4.86 µM (active) in [14] and 38.6 µM (active) with Aromatase (Homo sapiens). For the same compound, the Potency result in [5] and in assay [10] was “inactive” in each case.
Turning to `CCO[C@H](Cc1ccc(OCCc2ccc(OS(C)(=O)=O)cc2)cc1)C(=O)O`, the Potency result in assay [1], in [2], in assay [3], in assay [15], in assay [16] and in [17] was “inactive” each time. The Potency entry in assay [5], in assay [18], in assay [7], in assay [8], in [9] and in assay [11] was “inactive” each time. In addition, the Potency entry (in assay [12]; in assay [13]; in [14]; with Aromatase (Homo sapiens)) was “inactive” each time.
As to `CN1CCC(N(Cc2cccs2)c2ccccc2)CC1`, the Potency result in assay [1], in assay [5], in assay [8], in [9], in assay [10] and in [11] was “inactive” each time. The Potency entry (in assay [12]; in [13]; in assay [14]; with Aromatase (Homo sapiens)) was “inactive” in each case. The Potency is 9.44 µM (active) in [2], 11.9 µM (active) in assay [3], 11.9 µM (active) in assay [6] and 23.7 µM (active) in assay [7].
As for `O=C(O)c1ccc(-n2nc(-c3ccccc3O)nc2-c2ccccc2O)cc1`, the Potency result in assay [1], in assay [5], in [10], in assay [11] and in [14] was “inactive” each time. In addition, the Potency was 13.3 µM (active) in [2]; 18.8 µM (active) in assay [3]; 18.8 µM (active) in assay [19]; 29.8 µM (active) in assay [7]; 16.9 µM [inconclusive] (active) in [9].
Turning to `CCOC(=O)c1cccnc1`, the Potency result in assay [1], in assay [2], in [3], in assay [4], in [5] and in assay [6] was “inactive” throughout. In addition, the Potency entry in assay [7], in [8], in assay [9], in [10], in assay [11] and in assay [12] was “inactive” each time. Further, the Potency result (in assay [13]; in assay [14]; in the assay with Aromatase (Homo sapiens)) was “inactive” each time.
For the compound `CCCOC(C(=O)OC1CCN(C)CC1)(c1ccccc1)c1ccccc1`, the Potency entry in [1], in assay [5], in assay [9], in [10], in assay [11] and in assay [12] was “inactive” each time. In addition, the Potency entry (in [13]; with Aromatase (Homo sapiens)) was “inactive” in each case. The Potency is 5.96 µM (active) in assay [2], 7.5 µM (active) in assay [3], 11.9 µM (active) in assay [19] and 26.6 µM (active) in assay [7].
For `OCc1cc(C(O)CNCCCCCCOCCCCc2ccccc2)ccc1O` (configuration not stated), the Potency entry in [1], in [9], in assay [10] and in assay [11] was “inactive” throughout. In addition, the Potency in [2] is 3.35 µM (active) and 2.37 µM (active); in assay [3], 5.96 µM (active) and 4.73 µM (active); in assay [19], 5.31 µM (active) and 3.35 µM (active); in assay [6], 7.5 µM (active) and 11.9 µM (active); in assay [7] it was 10.6 µM (active) and 8.41 µM (active); in assay [14], 23.7 µM (active). Also, the Potency in the assay with Aromatase (Homo sapiens) was 26.6 µM (active).
As for `Cc1cccc(C)c1NC(=O)CN(CC(=O)O)CC(=O)O`, the Potency result in assay [1], in assay [2], in [3], in assay [4], in assay [5] and in assay [7] was “inactive” in each case. Also, the Potency result (in assay [8]; in [10]; in assay [14]; with Aromatase (Homo sapiens)) was “inactive” throughout.
On to `CC1OC(=O)C(C)OC1=O` (configuration not stated), for which the Potency result in [1], in [2], in assay [3], in assay [4], in assay [5] and in assay [7] was “inactive” throughout. In addition, the Potency result in assay [8], in [9], in [10], in [11], in [13] and in [14] was “inactive” in each case. Further, the Potency result with Aromatase (Homo sapiens) was “inactive”.
As to `CC(COCCO)OCCO` (configuration not stated), the Potency result in assay [1], in assay [2], in assay [3], in assay [4], in [15] and in [16] was “inactive” throughout. Further, the Potency entry in assay [17], in assay [5], in assay [18], in assay [6], in [7] and in assay [8] was “inactive” each time. For the same compound, the Potency result (in [10]; in assay [14]; in the assay with Aromatase (Homo sapiens)) was “inactive” each time.
Consider `CC1(c2ccccc2)OC(C(=O)O)=CC1=O` (configuration not stated), for which the Potency entry in [1], in assay [2], in assay [3], in assay [4], in assay [5] and in assay [6] was “inactive” throughout. Besides, the Potency result (in assay [7]; in assay [8]; in assay [10]; in assay [14]; in the assay with Aromatase (Homo sapiens)) was “inactive” throughout.
`CCCn1cnc2c1c(=O)n(CCCCC(C)=O)c(=O)n2C`: the Potency result in assay [1], in assay [2], in assay [3], in assay [4], in assay [15] and in assay [16] was “inactive” each time. Besides, the Potency entry in [17], in [5], in assay [18], in assay [6], in [7] and in assay [8] was “inactive” in each case. Moreover, the Potency entry in assay [9], in assay [10], in assay [11], in assay [12], in assay [13] and in [14] was “inactive” in each case. Also, in the assay with Aromatase (Homo sapiens), the Potency entry was “inactive”.
